Test results published in PubChem BioAssay (NCI).
About 83,000 compounds went through this panel and 20% of them were active in at least one assay; those are over-represented in the sample as a whole.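 Step 1: grow cells in 96-well plates. Step 2: add test compound at a single concentration. Step 3: incubate 48 h. Step 4: record percent growth.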 A number with no mark means an inactive call. Active and inactive are the calls of the source. The calls were made as follows: active = growth percent below 10; inactive = the rest.

Key:
Assay in all cases: NCI-60 one-dose screen, 48 h (100 = growth as untreated, 0 = no growth, -100 = all killed)
Conditions in all cases: 10 µM unless noted
SK-MEL-2 melanoma = system: SK-MEL-2 melanoma
EKVX NSCLC = system: EKVX NSCLC
SN12C renal = system: SN12C renal
UO-31 renal = system: UO-31 renal
TK-10 renal = system: TK-10 renal
ACHN renal = system: ACHN renal
CAKI-1 renal = system: CAKI-1 renal
A498 renal = system: A498 renal
CCRF-CEM leukemia = system: CCRF-CEM leukemia
MOLT-4 leukemia = system: MOLT-4 leukemia

Row | SMILES | growth (SK-MEL-2 melanoma) | growth (EKVX NSCLC) | growth (SN12C renal) | growth (UO-31 renal) | growth (TK-10 renal) | growth (ACHN renal) | growth (CAKI-1 renal) | growth (A498 renal) | growth (CCRF-CEM leukemia) | growth (MOLT-4 leukemia)
1 | COC1/C=C/OC2(C)Oc3c(C)c(O)c4c(O)c(c(/C=N/N(c5ccccc5)c5ccccc5)c(O)c4c3C2=O)NC(=O)C(C)=C/C=C/C(C)C(O)C(C)C(O)C(C)C(OC(C)=O)C1C (stereo not given) | 82.2% | 67% | 70.9% | 65.8% | 55.8% | 65% | 66.8% | 91.3% | 21.7% | 35.1%
2 | CN(C)CCCn1c2c(c3ccncc3c1=O)C(=O)c1ccccc1-2 | -4.66% (active) | 82.7% | 6.53% (active) | -37.4% (active) | 12.8% | -38.4% (active) | 10.8% | 58% | 1.34% (active) | -15% (active)
3 | Fc1ccc2[nH]cc(-c3nc(-c4c[nH]c5c(Cl)nccc45)cs3)c2c1 | 73.4% | 63.2% | 65.9% | 21.8% | 33.8% | 17.7% | 49.2% | 14% | 28.5% | 38.2%
4 | COC(=O)/C(CCC=C(C)C)=C1\[C@@H](OC(C)=O)C[C@@]2(C)[C@H]1C/C(=N/O)[C@H]1[C@@]3(C)CC/C(=N\O)[C@@H](C)[C@@H]3CC[C@@]12C | 96.7% | 100% | 95.1% | 77.5% | 119% | 102% | 76.1% | 111% | 87.3% | 72.1%
5 | c1ccc(-c2c(-c3ccccc3)[n+](Cc3ccc4ccccc4c3)cn2Cc2ccc3ccccc3c2)cc1 | -79.4% (active) | -46.7% (active) | -76% (active) | -22.4% (active) | -81.2% (active) | -100% (active) | -9.42% (active) | -95.4% (active) | -66% (active) | -67.7% (active)
6 | CCOC(=O)C(CCN(C)C)c1ccccc1 (stereo not given) | 101% | 101% | 99.5% | 90.9% | 95% | 104% | 94.5% | 107% | 93.2% | 116%
7 | O=C1C=C(SCCO)C(=O)c2ccccc21 | 28.4% | 53.5% | -87.1% (active) | -37.4% (active) | 95.9% | -74% (active) | 47.5% | 113% | -14.4% (active) | 2.43% (active)
8 | O=C(CCCCCCCC(=O)N1CCCCC1)N1CCCCC1 | 103% | 100% | 99.4% | 71.4% | 97.3% | 97.8% | 89.4% | 94.2% | 116% | 126%
9 | CCCN(CCSSCCNc1nc(N(C)O)nc(N(C)O)n1)c1nc(N(C)O)nc(N(C)O)n1 | 69.8% | 54.3% | 69.7% | 52.3% | 71% | 45.3% | 31.9% | 64.4% | 9.07% (active) | 47.3%
10 | O=C1/C(=C/c2cccc(Br)c2)COc2ccc(O)cc21 | 79.2% | 78.4% | 4.81% (active) | 54.1% | 93.1% | 54.6% | 63.5% | 99.5% | 0.865% (active) | 6.15% (active)
11 | C=CN(C(=O)N1CCN(c2cc3c(cc2F)c(=O)c(C(=O)O)cn3C2CC2)CC1)c1nc(-c2ccccc2)cs1 | 88.3% | 109% | 92.8% | 84.7% | 105% | 91.1% | -82.3% (active) | 76% | 93.2% | 88.2%
12 | O=[N+]([O-])c1ccccc1Sc1ccccc1[N+](=O)[O-] | 97.2% | 91.2% | 99.3% | 75.5% | 85.2% | 102% | -54.5% (active) | 81.2% | 107% | 94.8%
13 | Cc1c2cnccc2c(C)c2c1c1cc(CO)ccc1n2C | -75.5% (active) | -15.2% (active) | -33.8% (active) | -32.6% (active) | -27.7% (active) | -36.4% (active) | -28.3% (active) | -67.1% (active) | -7.79% (active) | -10.8% (active)
